Assay results published in PubChem BioAssay AID620 (Sanford-Burnham Center for Chemical Genomics, 2007).
Among all 87,000 compounds or so, about 360 (0.41%) were called active. For the sample, actives were picked, then their nearest neighbours and some compounds at random. Values without a mark were called inactive. No stated cut-off is given here; in the data, active means cytotoxicity above about 50%; inactive means the rest.

Experiment: HT1080 cell viability loss – fluorescence readout (AID 620);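 further: cells exposed to compound overnight then 4 h with Alamar Blue; 0% = vehicle DMSO and 100% = killing control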
Settings: at 10 µM, stronger effect = higher value

| Compound | cytotoxicity |
| --- | --- |
| Cc1n[nH]c(C)c1S(=O)(=O)N1CCCC(C(=O)NCc2cccs2)C1 (stereo unspecified) | 2.8% |
| Cc1cccc(N2CCN(C(=O)c3ccc(Cl)c(S(=O)(=O)NCc4ccco4)c3)CC2)c1C | 26.2% |
| COc1ccc(OCC(=O)Nc2nc3ccccc3[nH]2)cc1 | -8.8% |
| CC(C)(C)N1CC(c2nc3ccccc3n2Cc2ccccc2)CC1=O (stereo unspecified) | -14.8% |
| Cn1c(SCc2cc(=O)[nH]c3ccccc23)nnc1-c1ccc(Br)cc1 | 6% |
| O=C(NC1CCCCCC1)c1cc2n(n1)C(C(F)(F)F)CC(c1ccco1)N2 (stereo unspecified) | -4.1% |
| COc1ccccc1N(C(=O)c1snc(C(N)=O)c1N)C(C(=O)NC1CCCC1)c1ccco1 (stereo unspecified) | -5.3% |
| COc1cc2c(cc1OC)C1C/C(=N\O)C(CC(C)C)CN1CC2 (stereo unspecified) | -13.4% |
| C=CCN=C(NC#N)SCCc1ccccc1 | -4.6% |
| COc1ccccc1CC(=O)N1CCN(c2cccc(C(F)(F)F)c2)CC1 | -8.5% |
| CC(C)Cn1c(N)c(S(=O)(=O)c2cccs2)c2nc3ccccc3nc21 | 30.5% |
| COc1cc(C2C(C#N)=C(C)NC3=C2C(=O)c2ccccc23)cc(OC)c1OC (stereo unspecified) | 68.6% (active) |
| Cc1noc(C)c1CSc1nc2ccccc2c(=O)n1-c1ccccc1 | 48.9% |
| COc1ccccc1CNC(=O)C(=O)NCC1CCCO1 (stereo unspecified) | 0.9% |
| CC(=O)Nc1ccc(-c2cc(NC(C)=O)n(-c3ccccc3)n2)cc1 | -2.5% |
| CN(C)c1ccc(C(=O)c2ccccc2)cc1 | -16.8% |
| Cc1c(C(=O)OC2CCCC2)[nH]c2c1C(=O)CC(c1ccco1)C2 (stereo unspecified) | 64.9% (active) |
| Cc1cc(C(=O)OCC(=O)NCc2ccco2)c(C)n1-c1ccccc1 | 62.1% (active) |
| CCCS(=O)(=O)C(=C(Nc1ccc(OC)cc1)Nc1ccc(OC)cc1)S(=O)(=O)CCC | 7.4% |
| Cc1cccc(NS(=O)(=O)Cc2ccccc2)n1 | -2.7% |
| CCCCN(C)Cc1c(O)ccc2c(-c3ccccc3)cc(=O)oc12 | 11.9% |

| Compound | cytotoxicity |
| --- | --- |
| O=S(=O)(c1ccc(S(=O)(=O)N2CCCC2)cc1)N1CCCCCC1 | 1.4% |
| Cc1ccc(C2CC(=O)Nc3cc4c(cc32)OCO4)o1 (stereo unspecified) | 40% |
| COc1ccc(C2C(C#N)=C(N)Oc3cc(O)ccc32)cc1OC (stereo unspecified) | -13.3% |
| Cc1cc(NC(=O)COc2ccccc2)n(-c2ccccc2)n1 | 7.7% |
| CCOC(=O)c1cccc(NC(=O)c2cccnc2)c1 | 0.2% |
| Cc1nn2c(-c3ccc(Cl)cc3Cl)nnc2s1 | 7.1% |
| Fc1ccc(C2C3=C(Nc4ncnn42)c2ccccc2OC3c2ccncc2)cc1 (stereo unspecified) | 14.5% |
| COC(=O)N1[C@H](C)C=C[C@]1(Cc1ccccc1)C(=O)O | 90.8% (active) |
| CCOC(=O)c1c(C)sc2c1N(C(=O)CN(CC)CC)c1cc(Cl)ccc1S2 | 6.5% |
| CNC(=O)[C@@]1(Cc2ccccc2)C=C[C@@H](C)N1C(=O)OC | -24.6% |
| COc1cc(NS(=O)(=O)c2cc(C)ccc2OC)c(OC)cc1Cl | -2.6% |
| O=c1ccc(Cc2ccccn2)n[nH]1 | -6.4% |
| COc1cc([C@@H]2c3cc4c(cc3[C@H](O)[C@H]3COC(=O)[C@H]23)OCO4)cc(OC)c1OC | 68.5% (active) |
| CC(C)N=C(NC#N)SCc1ccccc1 | 0.9% |
| Cc1ccc(C)c(N2CCN(C(=O)c3ccc(CS(=O)(=O)c4ccccc4C)o3)CC2)c1 | 34% |
| NC(=O)C(c1ccccc1)C1CCCCC1 (stereo unspecified) | 5.9% |
| O=C1NCCCC1C(=O)N1CCN(C(=O)c2ccco2)CC1 (stereo unspecified) | 1.1% |
| Cc1nc2c(cnn2-c2ccccc2Cl)c(=O)n1-c1ccc(N2CCC(C)CC2)cc1 | 0.5% |
| COC(=O)CN(Cc1ccco1)S(=O)(=O)c1ccccc1 | 1.2% |
| COc1cc(CNc2ccccc2SC)cc(OC)c1OC | -30.4% |
| CCOc1ccccc1NC(=O)N1CCC(c2nc3ccc(C)cc3[nH]2)CC1 | -20.4% |

| Compound | cytotoxicity |
| --- | --- |
| CC(C)(C)c1ccc(C(O)CCCN2CCC(C(O)(c3ccccc3)c3ccccc3)CC2)cc1 (stereo unspecified) | 93.4% (active) |
| Cc1cc(C(=O)CSc2nnc(-c3cccs3)n2Cc2ccccc2)c(C)n1C | 4.7% |
| Cc1cc(NC(=O)C2CC(c3ccc(Cl)cc3)=NO2)no1 (stereo unspecified) | -7.6% |
| O=S(=O)(Nc1ccc2c(c1)OCO2)c1ccc(Br)s1 | 9.9% |
| O=C(CSc1nc2ncc(Br)cc2[nH]1)Nc1ccc2c(c1)OCO2 | 2.1% |
| COc1cccc(Oc2cn[nH]c2-c2ccc(O)cc2O)c1 | 55.2% (active) |
| COc1ccc2nc(NC(=O)c3cccc(OCc4c(C)noc4C)c3)sc2c1 | 57.3% (active) |
| COc1ccc(S(=O)(=O)n2nc(-c3cc(OC)c(OC)c(OC)c3)cc2N)cc1OC | 1.5% |
| N=c1n(CCOc2ccccc2)c2ccccc2n1CCN1CCOCC1 | 6.2% |
| Cc1occc1C(=O)Nc1ccc2c(c1)CCC2 | 12.8% |
| CCOC(=O)CNC(=O)CSc1nnc(Cn2c(=O)sc3ccccc32)n1C | -4.4% |
| COc1ccc2nc(NC(=O)c3cc(C)oc3C)sc2c1 | -5.9% |
| O=C(NCC(c1cccs1)N1CCOCC1)c1ccc(Br)o1 (stereo unspecified) | 56.3% (active) |
| COc1cc(C2=NOC(C(=O)NCc3ccccn3)C2)cc(OC)c1OC (stereo unspecified) | -2.6% |
| CCOC(=O)N1CCN(C(=O)c2cccn3c(=O)c4sccc4nc23)CC1 | -2.4% |
| COc1ccc(S(=O)(=O)Cc2ccc(C(=O)N3CCN(c4cccc(C)c4)C(C)C3)o2)cc1 (stereo unspecified) | 52.2% (active) |
| COc1ccc(CCNc2c(C)c(C)nc3ncnn23)cc1 | 17.9% |
| COc1cccc2c(=O)n(CC(=O)NC3CCCC3)ccc12 | 2.2% |
| COc1ccc(N/N=C(/Oc2ccc([N+](=O)[O-])cc2)C(C)=O)cc1 | 5.4% |
